From PubChem BioAssay
The list is not random: actives were taken first. Their share in the collection is about 1.2%.
Anesthetic bind: binds horse apoferritin like a general anesthetic. P02791. apoferritin/1-aminoanthracene competitive binding, fluorescence. Potency, µM (series often up to 77.5 µM), actives largely listed as inhibitors. actives 0.074% (n = 350,000). AID 485281; note: nearly all actives have a fitted effect of over 20% in size
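In PBS, apoferritin at 10 uM is loaded with 1-AMA from a 50% saturated solution. After 10 min of compound exposure at ambient temperature, reduced 535 nm fluorescence indicates probe displacement.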
mIDH1 inhibitor: inhibitors of human mutant IDH1 R132H; IDH1-R132H enzyme, NADPH consumption, diaphorase/resazurin fluorescence; Potency, µM (doses to about 76.6 µM), actives largely listed as inhibitors; actives 0.093% (n = 390,000); AID 602179; note: nearly all actives have a fitted effect of over 65% in size
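IDH1-R132H (0.5 ug/mL dispensed) in pH 7.5 Tris buffer was preincubated 30 min with compound, then given a substrate mix of 0.016 mM NADPH and 2 mM alpha-KG for 80 min at room temperature; remaining NADPH was read by diaphorase/resazurin fluorescence.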
KCNH2 3.1 block: blocks the human KCNH2 3.1 channel isoform; actives 0.95% (n = 340,000); U2OS KCNH2 3.1, thallium flux FluxOr; active compounds read low; activity change, % (tested at about 1.8 µM); AID 720553;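 active = maximum activity change below -70%; inconclusive = maximum activity change from -70% to -50%; inactive = maximum activity change above -50%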;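 note: thallium influx rate constant from kinetic fluorescence after stimulation buffer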
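We transduce U2OS cells with the mutant 3.1 virus, culture them overnight, load FluxOr with Red40 quencher for 45 min, then add stimulation buffer and read kinetically for 2 min to derive a normalized rate constant.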
S-ASM inh: human S-ASM enzyme inhibition; P17405; placental ASM, HMU-PC fluorogenic substrate, 60 min; Potency, µM (highest dose often 57.5 µM), actives largely listed as inhibitors; actives 0.006% (n = 340,000); AID 504937
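Human placenta-derived ASM preincubated with compound 10 min at room temperature, then reacted with 9 uM (final) fluorogenic HMU-PC substrate for 60 min at 37 C. Stop solution raises pH to 10; fluorescence read at Ex 386/Em 447 nm.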
KCNH2 WT inh: blocks the wildtype human KCNH2 potassium channel | Q12809 | activity change, % at 1.84 µM | U2OS, BacMam KCNH2, thallium flux FluxOr; active compounds read low | actives 0.37% (n = 340,000) | AID 720551;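 active = maximum activity change below -70%; inconclusive = maximum activity change between -70% and -50%; inactive = maximum activity change above -50%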
Target sequence (Q12809 whole entry, looked up): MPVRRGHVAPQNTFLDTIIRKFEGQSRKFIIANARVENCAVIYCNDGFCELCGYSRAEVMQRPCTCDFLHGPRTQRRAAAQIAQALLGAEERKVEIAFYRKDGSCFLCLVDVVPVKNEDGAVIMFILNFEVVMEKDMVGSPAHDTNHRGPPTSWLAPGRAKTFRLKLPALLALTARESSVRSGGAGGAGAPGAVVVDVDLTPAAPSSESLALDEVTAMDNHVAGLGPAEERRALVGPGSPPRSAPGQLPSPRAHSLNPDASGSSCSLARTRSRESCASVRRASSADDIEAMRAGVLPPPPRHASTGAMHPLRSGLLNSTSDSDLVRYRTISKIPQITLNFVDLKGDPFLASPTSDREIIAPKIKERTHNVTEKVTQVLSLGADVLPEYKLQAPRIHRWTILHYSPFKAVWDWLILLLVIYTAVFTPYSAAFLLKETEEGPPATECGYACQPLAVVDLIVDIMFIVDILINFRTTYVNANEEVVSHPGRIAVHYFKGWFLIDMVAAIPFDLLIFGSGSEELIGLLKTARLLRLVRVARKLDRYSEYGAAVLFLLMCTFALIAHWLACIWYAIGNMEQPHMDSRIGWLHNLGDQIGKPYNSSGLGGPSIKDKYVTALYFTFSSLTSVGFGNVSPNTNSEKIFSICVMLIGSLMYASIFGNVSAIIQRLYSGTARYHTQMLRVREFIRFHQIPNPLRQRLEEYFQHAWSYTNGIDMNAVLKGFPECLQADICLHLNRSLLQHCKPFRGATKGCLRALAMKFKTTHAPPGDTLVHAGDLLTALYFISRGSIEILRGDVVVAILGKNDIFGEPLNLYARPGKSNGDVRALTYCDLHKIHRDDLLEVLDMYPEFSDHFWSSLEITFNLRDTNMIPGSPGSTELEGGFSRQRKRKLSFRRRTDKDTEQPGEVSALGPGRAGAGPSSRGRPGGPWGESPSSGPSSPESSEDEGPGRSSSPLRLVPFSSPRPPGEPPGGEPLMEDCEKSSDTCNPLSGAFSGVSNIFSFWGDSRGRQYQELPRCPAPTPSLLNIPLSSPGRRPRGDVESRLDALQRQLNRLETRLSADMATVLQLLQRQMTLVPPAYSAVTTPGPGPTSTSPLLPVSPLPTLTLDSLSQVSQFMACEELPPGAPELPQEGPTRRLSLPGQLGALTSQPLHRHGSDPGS
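U2OS cells were transduced with wild-type KCNH2 virus (2.03 x 10^8 / mL) for 4 h at room temperature, then cultured overnight at 37 C. Thallium flux was read with FluxOr dye. Rate constants were normalized to DMSO controls.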
Numbers stand for hits; i = inactive; ? = inconclusive; nt = not tested or not shown; [ ] = remark or other dose. Unless noted, calls come from the whole dose curve; as a rule, active = well fitted inhibition curve with a large enough effect; inconclusive = small, poorly fitted or top-dose-only effect; inactive = no such curve, though single readings can be large or run the other way.

SMILES | Anesthetic bind | mIDH1 inhibitor | KCNH2 3.1 block | S-ASM inh | KCNH2 WT inh
Cc1ccc(Cl)cc1NC(=O)Nc1cccc(OCc2cc(=O)n3ccccc3n2)c1 | i | i | nt | nt | nt
Cc1nn(C)cc1C(C(=O)NC1CCCCC1)N(C(=O)Cc1cccs1)c1ccc(F)cc1 (centres undefined) | i | i | i | i | i
CCCSc1nc2c(cnn2-c2ccc(C)c(C)c2)c(=O)[nH]1 | i | i | -122.7 | i | i
COc1cc(C2c3c(-c4ccccc4O)n[nH]c3C(=O)N2CCO)ccc1OCC(C)C (centres undefined) | ? | i | nt | nt | nt
Cc1ccccc1CS(=O)(=O)Cc1ccc(C(=O)NCCc2ccc(Cl)cc2)o1 | ? | i | nt | nt | nt
N#CC(C#N)=C1C(=O)N(CCN2CCCCC2)c2ccccc21 | i | i | i | i | i
NCCc1nnc(SCc2c(F)cccc2Cl)o1 | ? | i | i | i | i
O=c1[nH]c(=O)n(Cc2ccccc2)c2nc(-c3ccc(Oc4ccc(F)cc4)c([N+](=O)[O-])c3)n(CCO)c12 | ? | i | -86 | i | i
O=[N+]([O-])c1ccc(COc2ncnc3ccccc23)cc1 | i | i | -192 | i | -163
COC(=O)c1ccc(C2C=C(c3ccc(Cl)cc3)Nc3nc4ccccc4n32)cc1 (centres undefined) | i | i | nt | nt | nt
CCOC(=O)c1sc2nc(CSc3ccccc3)nc(N3CCC(C(N)=O)CC3)c2c1C | ? | i | -191 | i | -225
COc1ccc(NC(C)=O)cc1S(=O)(=O)N1CCN(C(=O)c2ccccc2F)CC1 | i | i | i | i | i
N=c1c2c(-c3ccccc3)c(-c3ccccc3)n(Cc3ccco3)c2ncn1CCCN1CCOCC1 | i | i | -78.0 | i | i
N#CC1=C(N)OC2=C(CC/C2=C\c2ccccc2Cl)C1c1ccccc1Cl (centres undefined) | i | i | i | i | i
COc1ccc(NC(C)=O)cc1S(=O)(=O)N1CCN(C/C=C/c2ccccc2)CC1 | i | i | -73 | i | i
Cc1ccc2c(c1)c1c(c(=O)n(-c3cccc(Cl)c3)c(=O)n1CC(=O)NCC1CCCO1)n2C (centres undefined) | i | i | nt | nt | nt
O=C(OCc1ccc([N+](=O)[O-])cc1)c1cc(S(=O)(=O)N2CCCCC2)ccc1N1CCOCC1 | nt | i | -80.2 | i | -92.7
O=[N+]([O-])c1cc(S(=O)(=O)Nc2ccccc2)ccc1-n1nnc2ccccc21 | ? | i | -183.1 | i | -209.8
CO[C@H]1COC(=O)[C@H](C)COC(=O)C/C=C\[C@@H](C)[C@H](OC)COC(=O)C/C=C\[C@@H]1C | i[15.3 µM] | nt | nt | nt | nt
COc1cc(CNCc2ccccn2)ccc1OCc1ccc(Cl)c(Cl)c1 | ? | i | ? | i | i
COc1cc(OC)c(OC)cc1CN1CCC(O)CC1 | i | i | -90 | i | i
CCc1cccc(C)c1NC(=O)CSc1nc2ccccc2nc1Cc1ccccc1 | i | i | nt | nt | nt
O=C1C(=O)N(c2ccccn2)C(c2cccc(F)c2)/C1=C(/O)c1ccccc1 (centres undefined) | i | i | -102 | i | i
CCOC(=O)C(C)(C)n1nnc(-c2ccc([N+](=O)[O-])cc2)n1 | i | i | -83 | i | i
CN(C(=O)COC(=O)CCc1c[nH]c2ccccc12)C(c1ccccc1)c1ccccc1 | i | i | -80 | ? | i
SMILES | Anesthetic bind | mIDH1 inhibitor | KCNH2 3.1 block | S-ASM inh | KCNH2 WT inh
CCCCCCOC(=O)C(C#N)c1nc2ccccc2nc1N1CCCCC1 (centres undefined) | i | i | i | i | i
CCOC(=O)c1c(NC(=O)CNC2CCCCC2)sc(C)c1C | i | i | -83 | i | i
COc1cccc(NC(=O)CN2C(=O)COc3ccc(S(=O)(=O)N4CCCCCC4)cc32)c1 | i | i | -111 | i | i
COc1ccc(CNC(C)CCc2ccccc2)cc1 (centres undefined) | i | i | i | i | i
CCN(CC)CCCn1c(-c2ccccc2)nc2c(N3CCOCC3)nc(C)nc21 | i | nt | nt | nt | nt
COc1cc(OC)c(C(=O)/C=C/c2ccc(OCc3ccccc3)c(OC)c2)c(OC)c1 | ? | i | i | i | i
COc1ccc(CC2(CO)CCN(C(C)COc3ccccc3)CC2)cc1 (centres undefined) | i | i | -94 | i | i
O=C(c1cc2sccc2n1Cc1ccc(F)cc1)N1CCN(c2nc3ccccc3s2)CC1 | i | i | -90.0 | i | i
O=C1[C@@H]2[C@H]3[C@H](O)[C@H](O)C/C(=N/OC[C@@H](O)COCc4ccco4)[C@H]3CC[C@H]2C(=O)N1c1ccc(F)cc1F | i[15.3 µM] | nt | nt | nt | nt
C#CCCCO/N=C1/C[C@@H](O)[C@@H](O)[C@@H]2[C@H]3C(=O)N(c4ccc(F)cc4F)C(=O)[C@@H]3CC[C@@H]12 | i[15.3 µM] | nt | nt | nt | nt
O=C(CN1C(=O)COc2ccc(S(=O)(=O)N3CCCC3)cc21)NC1CC1 | i | i | i | i | -83
CC[C@@H](C)C(NC(=O)OC(C)(C)C)c1cn([C@@H](CCCCNC(=O)OC(C)(C)C)C(=O)N2CCN(C(=O)OC(C)(C)C)CC2)nn1 (some centres undefined) | i | i | i | i | -291
COc1ccc(-c2cc(C(=O)NCCc3ccc(S(N)(=O)=O)cc3)c3ccccc3n2)cc1 | i | i | -77.7 | i | i
CC(=O)Nc1ccc(S(=O)(=O)NCCC(=O)OCc2nnc(-c3ccccc3)o2)cc1 | nt | i | i | i | i
CC(C)c1ccc(N2C(=O)/C(=C/N(C)C)SC2=S)cc1 | i | 13µM | i | i | i
CC12CCC(=O)N1C(C(=O)Nc1nnc(SCc3ccc(F)cc3)s1)CS2 (centres undefined) | 22µM | i | i | i | i
CN(C)C(=O)N1CCN(S(=O)(=O)c2ccc3ccccc3c2)CC1 | i | i | i | i | i
CCOc1ccc(-n2c(-c3ccc(Br)cc3)c[n+]3c2CCCCC3)cc1 | i | i | -85 | i | -81
CCc1ccccc1NC(=O)CSc1ncc(S(=O)(=O)c2ccccc2)c(=O)[nH]1 | i | i | nt | nt | nt
COc1cccc(OC)c1OCCCCN1CCC(Cc2ccccc2)CC1 | i | i | -71 | i | i
COc1cc(CNCc2ccccn2)ccc1OCc1ccc(Cl)cc1Cl | 20µM | i | ? | i | i
Cc1ccc(NC2=Nc3ccccc3N3C2=Nc2c(c(C)nn2-c2ccccc2)C3c2ccc(O)c(O)c2)cc1 (centres undefined) | i | ? | i | i | i
CCOc1ccccc1N1CCN(C(=O)C2c3ccccc3Oc3ccccc32)CC1 | i | i | i | i | i
CC(COc1ccccc1)N1CCC(CO)(Cc2ccccc2)CC1 (centres undefined) | i | i | -72 | i | i
COC(=O)[C@@]1(C)[C@H]2C(=O)N(Cc3ccccc3)C(=O)[C@H]2[C@H]2CN=C(SCC(=O)c3ccccc3)N21 | nt | i | -79.6 | i | i
c1ccc(Cn2c(CNc3nc4ccccc4n3CCN3CCOCC3)nc3ccccc32)cc1 | i | i | -85 | i | i
O=C1CC(c2ccccc2)(c2ccccc2)c2ccccc21 | nt | i | -103 | i | -95
CCCc1cc(=O)oc2cc(OCc3ccc(OC)cc3)c(Cl)cc12 | i | i | -73.8 | i | i
CCc1ccc(CNC(=O)c2cc(=O)[nH]c3ccc(S(=O)(=O)N4CCCCC4)cc23)cc1 | i | i | nt | nt | nt
